An excerpt weighted towards active compounds, which were near 10% of everything screened.
BAZ2B block = qHTS Assay for Inhibitors of BAZ2B; Bromodomain adjacent to zinc finger domain protein 2B (Homo sapiens), Q9UIF8; AlphaScreen BAZ2B-H3K14Ac peptide displacement; Potency, µM (doses to about 114 µM), without a hit: top-dose activity change, negative = inhibition, hits mostly inhibitors; 360,000 tested, 4.4% active; note: % is set by controls: 0 for no effect and ±100 for the full control effect; nearly all actives have a fitted effect of over 60% in size
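AlphaScreen luminescence quantifies BAZ2B engagement of H3K14Ac peptide; the protein and biotinylated peptide are both at 50 nM final, buffer PBS pH 7.4 with 0.01% Tween-20, all steps at room temperature.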
G9a block = qHTS Assay for Inhibitors of Histone Lysine Methyltransferase G9a. Histone-lysine N-methyltransferase EHMT2 (Homo sapiens), Q96KQ7. G9a H3K9 monomethylation, AlphaScreen, 2 h. 350,000 tested, 8.8% active. Potency, µM (doses to about 102 µM), for the others: top-dose activity, negative = inhibition, actives largely listed as inhibitors; note: % is set by controls: 0 for no effect and ±100 for the full control effect; nearly all actives have a fitted effect of over 75% in size
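AlphaScreen detection with an anti-monomethyl H3K9 antibody quantified product after a 2 h room-temperature reaction containing 500 nM biotinylated H3K9 peptide, 20 µM SAM and 20 nM enzyme, which had been preincubated 15 min with compound.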
GLS inhibitor = qHTS for Inhibitors of Glutaminase (GLS); Potency, µM (series often up to 45.5 µM), for the others: at the top dose activity change, negative = inhibition, actives largely listed as inhibitors; GLS enzymatic activity, qHTS titration; Glutaminase kidney isoform, mitochondrial (Homo sapiens), O94925; 410,000 tested, 0.21% active; note: % is set by controls: 0 for no effect and ±100 for the full control effect
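Two-point fluorescence kinetic (t0, 30 min RT) for hKGA; glutamate detected via glutamate oxidase–HRP–Amplex Red. Substrate: 1 mM L-glutamine solution; buffer 45 mM KH2PO4, pH 8.2.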
JMJD2A Tudor inh = qHTS Assay for Inhibitors of JMJD2A-Tudor Domain | 390,000 tested, 4.4% active | AlphaScreen JMJD2A-Tudor / H3K4me3 peptide binding | Potency, µM (series often up to 114 µM), for the others: at the highest dose activity change, negative = inhibition, hits mostly inhibitors; note: % is set by controls: 0 for no effect and ±100 for the full control effect; nearly all actives have a fitted effect of over 50% in size
Target sequence (O75164 whole entry, looked up, the tested form may be a part): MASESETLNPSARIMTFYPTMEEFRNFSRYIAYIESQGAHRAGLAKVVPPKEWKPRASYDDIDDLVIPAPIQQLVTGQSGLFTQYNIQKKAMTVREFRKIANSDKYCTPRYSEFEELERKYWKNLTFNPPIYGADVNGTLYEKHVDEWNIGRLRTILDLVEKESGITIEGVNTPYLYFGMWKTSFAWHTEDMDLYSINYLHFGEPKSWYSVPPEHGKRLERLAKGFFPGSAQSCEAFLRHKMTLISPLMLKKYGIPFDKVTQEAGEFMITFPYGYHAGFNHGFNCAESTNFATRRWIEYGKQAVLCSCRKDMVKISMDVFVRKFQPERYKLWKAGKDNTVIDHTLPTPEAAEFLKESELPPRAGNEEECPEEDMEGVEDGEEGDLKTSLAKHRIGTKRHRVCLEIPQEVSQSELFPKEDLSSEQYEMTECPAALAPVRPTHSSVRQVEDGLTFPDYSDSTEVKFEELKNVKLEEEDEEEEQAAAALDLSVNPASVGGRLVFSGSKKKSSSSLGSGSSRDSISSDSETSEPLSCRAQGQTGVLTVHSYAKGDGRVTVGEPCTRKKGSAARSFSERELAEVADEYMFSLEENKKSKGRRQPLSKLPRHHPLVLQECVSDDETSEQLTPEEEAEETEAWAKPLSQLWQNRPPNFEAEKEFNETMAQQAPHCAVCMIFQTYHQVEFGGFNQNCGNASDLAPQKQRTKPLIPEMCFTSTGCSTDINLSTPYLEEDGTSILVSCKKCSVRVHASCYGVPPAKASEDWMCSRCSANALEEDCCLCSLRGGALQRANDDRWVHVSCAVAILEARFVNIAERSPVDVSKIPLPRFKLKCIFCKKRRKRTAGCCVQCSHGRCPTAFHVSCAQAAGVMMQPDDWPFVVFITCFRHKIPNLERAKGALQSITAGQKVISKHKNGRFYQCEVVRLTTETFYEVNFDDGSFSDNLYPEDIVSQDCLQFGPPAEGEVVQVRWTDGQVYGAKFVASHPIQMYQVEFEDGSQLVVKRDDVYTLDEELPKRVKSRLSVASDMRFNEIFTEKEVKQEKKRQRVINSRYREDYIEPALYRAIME
HP1b binding inh = HTS for Inhibitors of HP1-beta Chromodomain Interactions with Methylated Histone Tails. Chromobox protein homolog 1 (Homo sapiens), P83916. AlphaScreen HP1-beta / biotin-H3K9me3 peptide binding. Potency, µM (doses to about 114 µM), for inactives: at the highest dose activity change, negative = inhibition, actives largely listed as inhibitors. 390,000 tested, 0.56% active; note: nearly all actives have a fitted effect of over 70% in size
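HP1-beta protein (50 nM final) preincubated 30 min at room temperature with biotinylated H3(1-18)K9me3 peptide (50 nM) in PBS pH 7.4, 0.01% Tween-20, then compound added for 30 min. AlphaScreen streptavidin donor/nickel chelate acceptor beads (10 ug/mL final), 30 min dark, luminescence read.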
* = called active by the depositor; ? = inconclusive; . = no result shown; ! = repeats disagree; [ ] = dose if it differs, or a comment. Calls come from the whole dose curve; as a rule, active = well fitted curve in the direction sought with a large enough effect; inconclusive = small, poorly fitted or top-dose-only effect, or another doubt; inactive = no such curve, though single readings can be large; an effect the other way counts as inactive or inconclusive. Potency is the fitted concentration of half-maximal effect.

SMILES | BAZ2B block | G9a block | GLS inhibitor | JMJD2A Tudor inh | HP1b binding inh
CC(=O)Nc1ccc(S(=O)(=O)N(Cc2ccccc2)C(C)C)cc1 | -6% | 6%[59 µM] | 12% | -17% | 35%
CS(=O)(=O)N1CCN(c2ccc(NC(=O)C(c3ccccc3)c3ccccc3)cc2)CC1 | 0% | 8.9µM* | 6% | -20% | 1%
Cc1nc(-c2ccc(S(=O)(=O)Nc3cc(Cl)ccc3C)cc2)co1 | -17% | 0%[59 µM] | 1% | -12% | 30%[57 µM]
N#CCSc1nnc(COc2ccc3ccccc3c2)o1 | 0% | ? | 2% | 12%[57.1 µM] | 21%
[O-]C(=C(C(=S)Nc1cccc2ccccc12)[n+]1cccc(CO)c1)c1ccc(Cl)s1 | . | . | -2% | -49% | -38%
Cc1ccc(S(=O)(=O)c2[nH]c(-c3ccccc3)nc2SCC(=O)O)cc1 | -21% | ? | 20% | -18% | 42%
O=C(NCCc1ccc(Cl)cc1)c1nnc(Cc2ccc(Cl)cc2Cl)o1 | -2% | 6%[59 µM] | 4% | -14% | 6%
CCCC1CCC(=NNS(=O)(=O)c2ccc(C)c([N+](=O)[O-])c2)CC1 (centres undefined) | -6% | 7.1µM* | -5% | -33%[57.1 µM] | 23%
COc1cc(-c2ccc3ncnc(NCC4CCCO4)c3c2)cc(OC)c1OC (centres undefined) | . | . | . | -23% | .
COc1ccc(C)cc1Nc1n[n+](-c2ccccc2)c(-c2ccc(N(C)C)cc2)s1 | 28µM* | 50µM* | 11% | 50µM* | ?
COc1cc(NC(=O)c2cccc(Cl)c2Cl)ccc1NC(=O)c1cc2ccccc2o1 | -29% | 4%[59 µM] | -4% | -17% | 38%
Cc1sc(/C=C2\C(=O)ON=C2c2ccccc2)cc1Br | -8% | 13%[59 µM] | . | . | .
COc1ccc(N(CC(=O)NCCc2ccccc2)C(=O)CCC(=O)Nc2nccs2)cc1 | -2% | 56µM* | 11% | -8% | ?
CC(=O)NC(c1ccc2ccccc2c1)c1ccc2cccnc2c1O (centres undefined) | 28µM* | -38% | 9% | 25µM* | 31%
CCOC(=O)/C(=C/C=C1\Sc2cc(C)c(C)cc2N1CC)C(C)=O | 40µM* | -20% | 1% | -21% | 16%
O=C(OC(c1ccccc1)c1nccc2ccccc12)c1ccccc1 (centres undefined) | . | . | -3% | 6% | 44%
COc1ccc(C2(N3CCN(c4cc(C)ccc4C)CC3)C(=O)c3ccccc3C2=O)cc1 | ? | ? | 4% | ? | -15%
Cc1cc2nn(-c3ccc(F)cc3)nc2cc1NC(=O)c1cccc([N+](=O)[O-])c1C | -14% | 2%[59 µM] | 2% | 0% | 34%
COc1ccccc1NC(=O)N1CCN(CCc2ccccc2)CC1 | -14% | . | 6% | -22% | 17%
CCOc1ccc(CCNC(=O)Cn2ncn3nc(-c4ccc(OC)cc4)cc3c2=O)cc1OCC | -3% | 16%[59 µM] | -1% | 0% | 48%
Cc1ccc(/C=N/NC(=O)CN2C(=O)CSc3ccccc32)o1 | -2% | 45µM* | -13% | -5% | 25%
CCn1c(SCc2nc3ccccc3c(=O)[nH]2)nc2ccccc21 | -17% | ? | -5% | ? | 9%
CN1CCN(C2=CC3=CC(=C(C#N)C#N)CCC3CC2)CC1 (centres undefined) | ? | ? | -13% | -21% | 1%
CCOC(=O)c1cc(-c2ccc(OC)cc2)n(CCC(=O)Nc2ccccc2OC)c1C | 79µM* | -32%[59 µM] | 1% | 28µM* | 28%
Cc1ccc2c(c1C)NC(C)CC2C (centres undefined) | ? | 14µM* | -13% | -8%[11.4 µM] | -13%
SMILES | BAZ2B block | G9a block | GLS inhibitor | JMJD2A Tudor inh | HP1b binding inh
COCCCn1c(=O)c2ccccc2n2c(=S)[nH]nc12 | -11% | 8.9µM* | -14% | 10µM* | ?
O=c1[nH]n2c(=O)c3c([nH]c2c1N=Nc1cccc(C(F)(F)F)c1)CCCC3 | -36% | -16%[59 µM] | 23% | ? | -37%
C=CCn1c(SCC(=O)c2cccs2)nc2sc(C)cc2c1=O | -5% | 8%[12.7 µM] | 14% | -11% | 69%
CCOc1ccc(C(=O)N2CCN(c3ncccn3)CC2)cc1 | . | . | -6% | -17% | 20%
CCn1c(SCC(=O)NNC(=O)c2ccc(OC)cc2)nnc1C1CC1 | 10% | 19% | -5% | ? | 5%
Cc1cc(OI)c(C(C)C)cc1-c1cc(C(C)C)c(OI)cc1C | . | 7.9µM* | -16% | . | .
O=C(CCc1nc2ccccc2s1)Nc1cccnc1 | ? | 40µM* | -1% | -18% | 30%
COc1ccc(C2C(C#N)=C(N)Oc3cc(N)ccc32)cc1 (centres undefined) | -36% | -12% | 0% | -24% | 11%
O=c1c2ccccc2oc2cc(C#Cc3ccccn3)ccc12 | . | . | -4% | -19% | 81%
C=CCn1c(SCC(N)=O)nnc1-c1cccc(Br)c1 | 0% | -2% | -2% | -20% | 29%
C/C(=N\NC(=O)Cc1cccn1C)c1ccco1 | -16% | 3%[12.7 µM] | 3% | -14% | 33%
OCCN1CCN(Cc2cc(Cl)c3cccnc3c2O)CC1 | 7.9µM* | 50µM* | 8% | 13µM* | 4%
c1coc(CN2CCN(C(c3cccs3)c3nnnn3C3CCCC3)CC2)c1 (centres undefined) | ? | 50µM* | 5% | ? | 17%
C[C@H]1CN([C@@H](C)CO)C(=O)CCCn2cc(nn2)CO[C@@H]1CN(C)C(=O)Nc1ccccc1C(F)(F)F | . | . | -8% | . | .
Cc1[nH]c(-c2ccc(F)cc2)cc1C(=O)N1CCN(c2ccccc2)CC1 | ? | 50µM* | 10% | 56µM* | -29%
Cc1ccc(OCc2ccc(-c3nc(C#N)c(N4CCC(C)CC4)o3)o2)cc1 | ? | 10µM* | -12% | -34% | -21%
Cc1nc2ccc(-c3nc4ccc(N)cc4[nH]3)cc2[nH]1 | -25% | ? | 8.9µM* | -30% | 16%
Cc1ccc(NC(=S)NNC(=O)c2c([N+](=O)[O-])c(C)nn2C)cc1 | 6% | 65%[12.7 µM] | 33% | -11% | 30%
Cc1ccc(OCc2nnc(SCC(=O)O)n2N)cc1 | ? | 108%[59 µM] | -2% | -15% | 28%
COc1ccccc1OCCCOc1cccc(/C=C2\SC(=O)NC2=O)c1 | 79µM* | -1%[0.501 µM] | ? | 22µM* | -2%
CCCS(=O)(=O)c1nc(S(=O)(=O)c2ccc(C)cc2)c(NCc2ccccc2Cl)s1 | 2% | 1%[59 µM] | 6% | -23% | 13%

High-throughput results (PubChem BioAssay)
